Common to all, as to parameters: scale not given: direction of the effect not stated beside the values
Assay [1] addresses Protein translocase subunit SecA (Escherichia coli (strain K12)) (UniProt P10408). Nature of the assay: Assay to Identify E. coli SecA ATPase Inhibitors. Type of assay: functional. To be noted: 30 µM.
The target of assay [2] is T1, Ubiquitin-activating enzyme e1, putative (Leishmania donovani (strain BPK282A1)) (UniProt E9BSI1).
T1 sequence (whole entry): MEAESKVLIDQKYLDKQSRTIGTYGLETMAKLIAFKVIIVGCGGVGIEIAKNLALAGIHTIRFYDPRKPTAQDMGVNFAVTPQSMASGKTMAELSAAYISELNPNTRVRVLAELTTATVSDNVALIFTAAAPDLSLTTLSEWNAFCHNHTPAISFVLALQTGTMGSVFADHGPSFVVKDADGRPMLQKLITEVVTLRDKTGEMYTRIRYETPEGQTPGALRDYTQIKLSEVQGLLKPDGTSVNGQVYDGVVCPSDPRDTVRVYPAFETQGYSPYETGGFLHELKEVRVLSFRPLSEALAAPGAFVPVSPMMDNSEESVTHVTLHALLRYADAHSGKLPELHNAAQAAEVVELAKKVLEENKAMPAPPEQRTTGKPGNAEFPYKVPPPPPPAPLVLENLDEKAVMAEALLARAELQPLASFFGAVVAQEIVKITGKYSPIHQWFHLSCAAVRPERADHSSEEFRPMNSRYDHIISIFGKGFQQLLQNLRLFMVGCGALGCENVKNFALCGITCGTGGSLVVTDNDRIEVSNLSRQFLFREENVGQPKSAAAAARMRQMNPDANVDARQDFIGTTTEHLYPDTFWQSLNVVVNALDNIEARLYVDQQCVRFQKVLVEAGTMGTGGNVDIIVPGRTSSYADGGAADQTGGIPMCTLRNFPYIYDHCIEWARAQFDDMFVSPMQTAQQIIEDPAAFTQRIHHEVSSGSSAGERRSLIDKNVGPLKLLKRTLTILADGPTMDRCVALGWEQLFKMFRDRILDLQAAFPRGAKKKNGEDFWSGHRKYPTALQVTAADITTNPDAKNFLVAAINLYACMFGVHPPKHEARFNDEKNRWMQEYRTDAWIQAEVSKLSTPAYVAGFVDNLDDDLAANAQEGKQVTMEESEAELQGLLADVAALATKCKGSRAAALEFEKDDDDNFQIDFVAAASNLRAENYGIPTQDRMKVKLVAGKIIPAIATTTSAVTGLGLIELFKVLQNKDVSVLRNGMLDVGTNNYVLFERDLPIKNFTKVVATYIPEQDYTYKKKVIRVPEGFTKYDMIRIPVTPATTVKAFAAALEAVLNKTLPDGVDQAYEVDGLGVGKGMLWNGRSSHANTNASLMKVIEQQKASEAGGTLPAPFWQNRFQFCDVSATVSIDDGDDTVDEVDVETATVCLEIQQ
In words: Leishmania donovani Ubiquitin Activating Enzyme (LdE1). It is filed as functional. To be noted: 30 µM.

In assay [3] the target is Sialic acid-binding Ig-like lectin 9 (Homo sapiens) (UniProt Q9Y336). Nature of the assay: Hs-Siglec9 ALPHAscreen SOP 20170721. The settings on record: 10 µM. A general note: Alpha assays give light when donor and acceptor beads are brought close together.
Another assay relates to Trypanosoma cruzi. Nature of the assay: Trypanosoma cruzi phosphomannomutase and mannose-1-phosphate guanylyltransferase assay. It is filed as functional. To be noted: 10 µM.
Assay [4] deals with T2, Arginase-2, mitochondrial (Homo sapiens) (UniProt P78540).
T2 sequence (whole entry): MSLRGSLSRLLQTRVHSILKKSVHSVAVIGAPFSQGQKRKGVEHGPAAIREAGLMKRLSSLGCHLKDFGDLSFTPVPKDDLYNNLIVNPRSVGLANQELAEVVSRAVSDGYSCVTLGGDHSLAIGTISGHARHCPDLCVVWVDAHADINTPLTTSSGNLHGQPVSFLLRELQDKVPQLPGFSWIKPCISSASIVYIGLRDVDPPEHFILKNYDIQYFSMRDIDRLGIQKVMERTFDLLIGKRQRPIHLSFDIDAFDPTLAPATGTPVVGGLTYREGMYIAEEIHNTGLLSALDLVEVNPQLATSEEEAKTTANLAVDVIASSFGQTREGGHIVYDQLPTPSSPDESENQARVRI
Nature of the assay: in vitro enzyme assay to detect the production of urea directly proportional to the activity of Arginase II. Note: in the data most compounds retested in dose-response had high values. To be noted: 33.3 µM. It is filed as functional.

Assay [5] deals with T3, Proteasome subunit beta (Trypanosoma cruzi) (UniProt O96673).
T3 sequence (whole entry): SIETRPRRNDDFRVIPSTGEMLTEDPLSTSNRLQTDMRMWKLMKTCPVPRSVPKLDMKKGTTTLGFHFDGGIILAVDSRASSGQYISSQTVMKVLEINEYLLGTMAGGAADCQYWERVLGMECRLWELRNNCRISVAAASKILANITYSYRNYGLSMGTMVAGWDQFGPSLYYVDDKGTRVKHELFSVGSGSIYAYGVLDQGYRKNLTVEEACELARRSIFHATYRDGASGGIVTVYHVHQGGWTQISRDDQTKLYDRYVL
Nature of the assay: Trypanosoma cruzi proteasome chymotrypsin-like activity (TcProtChymo) assay. Note: in the data most compounds retested in dose-response had high values. It is filed as functional. The settings on record: 9.37 µM.

The next assay is filed under the species Homo sapiens. Nature of the assay: To identify inhibition of the IFN signalling (Jak-Stat) pathway via expression of an eGFP reporter gene under the control of an IFN-stimulated response element (ISRE) containing MxA promoter. Type of assay: functional. To be noted: 30 µM. In general terms: Reporter assays use an easily measured gene product as a stand-in for the process of interest.

Assay [6] has as its target T4, Tyrosyl-tRNA synthetase, putative (Trypanosoma cruzi (strain CL Brener)) (UniProt Q4DSP6).
T4 sequence (whole entry): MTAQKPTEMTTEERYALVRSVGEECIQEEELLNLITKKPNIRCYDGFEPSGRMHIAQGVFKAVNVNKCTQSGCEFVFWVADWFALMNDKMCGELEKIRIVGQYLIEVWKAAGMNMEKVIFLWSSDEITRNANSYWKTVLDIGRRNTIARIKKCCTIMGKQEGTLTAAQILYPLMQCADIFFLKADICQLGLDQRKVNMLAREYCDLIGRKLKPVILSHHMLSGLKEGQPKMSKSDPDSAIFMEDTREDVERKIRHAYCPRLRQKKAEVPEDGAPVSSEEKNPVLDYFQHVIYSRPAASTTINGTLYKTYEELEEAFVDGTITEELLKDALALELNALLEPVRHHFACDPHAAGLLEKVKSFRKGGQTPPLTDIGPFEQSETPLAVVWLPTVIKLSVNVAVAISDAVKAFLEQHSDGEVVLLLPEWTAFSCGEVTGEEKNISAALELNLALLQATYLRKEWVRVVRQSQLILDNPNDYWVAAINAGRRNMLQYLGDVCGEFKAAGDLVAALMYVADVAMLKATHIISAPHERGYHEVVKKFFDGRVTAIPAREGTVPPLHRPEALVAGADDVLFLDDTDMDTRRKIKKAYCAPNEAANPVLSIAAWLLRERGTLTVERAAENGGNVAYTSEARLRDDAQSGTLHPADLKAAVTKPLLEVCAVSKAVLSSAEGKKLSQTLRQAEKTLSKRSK
In words: Trypanosoma cruzi tyrosyl tRNA synthetase (TcYRS) _High Tyrosine SOP. Note: in the data most compounds retested in dose-response had high values. It is filed as functional. To be noted: 30 µM.

For assay [7], the target named is T4, Tyrosyl-tRNA synthetase, putative (Trypanosoma cruzi (strain CL Brener)). In words: Trypanosoma cruzi tyrosyl tRNA synthetase (TcYRS) SOP. It is filed as functional. The settings on record: 30 µM.
For assay [8], the target named is Chromo domain-containing protein 1 (Saccharomyces cerevisiae (strain ATCC 204508 / S288c) (Baker's yeast)) (UniProt P32657). Nature of the assay: ScCHD-1 Enzyme Inhibition Assay. Note: in the data most compounds retested in dose-response had high values. Type of assay: functional. To be noted: 30 µM.

Each structure is given as a SMILES string. For part of these data: Entries with a potency or affinity are not part of this list.

Sequence of Protein translocase subunit SecA (Escherichia coli (strain K12)) (P10408 whole entry): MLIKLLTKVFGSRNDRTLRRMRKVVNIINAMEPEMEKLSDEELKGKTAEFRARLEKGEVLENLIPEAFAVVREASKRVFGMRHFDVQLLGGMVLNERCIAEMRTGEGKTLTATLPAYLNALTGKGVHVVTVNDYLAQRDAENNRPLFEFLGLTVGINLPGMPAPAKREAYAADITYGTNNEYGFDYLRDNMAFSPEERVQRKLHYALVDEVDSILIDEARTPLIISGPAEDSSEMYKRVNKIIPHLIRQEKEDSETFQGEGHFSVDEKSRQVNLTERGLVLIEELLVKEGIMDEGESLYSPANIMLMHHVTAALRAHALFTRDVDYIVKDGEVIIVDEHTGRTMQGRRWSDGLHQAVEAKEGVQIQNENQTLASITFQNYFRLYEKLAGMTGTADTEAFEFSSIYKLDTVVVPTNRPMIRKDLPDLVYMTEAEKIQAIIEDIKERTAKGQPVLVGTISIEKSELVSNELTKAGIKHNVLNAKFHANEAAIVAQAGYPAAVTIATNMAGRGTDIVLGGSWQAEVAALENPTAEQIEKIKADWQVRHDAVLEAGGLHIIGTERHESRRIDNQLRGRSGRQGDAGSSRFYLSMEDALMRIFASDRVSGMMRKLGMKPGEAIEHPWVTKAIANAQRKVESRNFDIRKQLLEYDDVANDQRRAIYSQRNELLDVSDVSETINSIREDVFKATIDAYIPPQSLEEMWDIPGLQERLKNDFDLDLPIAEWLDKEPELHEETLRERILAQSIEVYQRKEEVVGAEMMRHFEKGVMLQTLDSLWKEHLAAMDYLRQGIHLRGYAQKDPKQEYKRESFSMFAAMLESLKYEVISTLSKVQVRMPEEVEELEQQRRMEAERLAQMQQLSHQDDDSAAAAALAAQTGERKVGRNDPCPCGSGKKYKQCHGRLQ
Sequence of Chromo domain-containing protein 1 (Saccharomyces cerevisiae (strain ATCC 204508 / S288c) (Baker's yeast)) (P32657 whole entry, the tested form may be a part): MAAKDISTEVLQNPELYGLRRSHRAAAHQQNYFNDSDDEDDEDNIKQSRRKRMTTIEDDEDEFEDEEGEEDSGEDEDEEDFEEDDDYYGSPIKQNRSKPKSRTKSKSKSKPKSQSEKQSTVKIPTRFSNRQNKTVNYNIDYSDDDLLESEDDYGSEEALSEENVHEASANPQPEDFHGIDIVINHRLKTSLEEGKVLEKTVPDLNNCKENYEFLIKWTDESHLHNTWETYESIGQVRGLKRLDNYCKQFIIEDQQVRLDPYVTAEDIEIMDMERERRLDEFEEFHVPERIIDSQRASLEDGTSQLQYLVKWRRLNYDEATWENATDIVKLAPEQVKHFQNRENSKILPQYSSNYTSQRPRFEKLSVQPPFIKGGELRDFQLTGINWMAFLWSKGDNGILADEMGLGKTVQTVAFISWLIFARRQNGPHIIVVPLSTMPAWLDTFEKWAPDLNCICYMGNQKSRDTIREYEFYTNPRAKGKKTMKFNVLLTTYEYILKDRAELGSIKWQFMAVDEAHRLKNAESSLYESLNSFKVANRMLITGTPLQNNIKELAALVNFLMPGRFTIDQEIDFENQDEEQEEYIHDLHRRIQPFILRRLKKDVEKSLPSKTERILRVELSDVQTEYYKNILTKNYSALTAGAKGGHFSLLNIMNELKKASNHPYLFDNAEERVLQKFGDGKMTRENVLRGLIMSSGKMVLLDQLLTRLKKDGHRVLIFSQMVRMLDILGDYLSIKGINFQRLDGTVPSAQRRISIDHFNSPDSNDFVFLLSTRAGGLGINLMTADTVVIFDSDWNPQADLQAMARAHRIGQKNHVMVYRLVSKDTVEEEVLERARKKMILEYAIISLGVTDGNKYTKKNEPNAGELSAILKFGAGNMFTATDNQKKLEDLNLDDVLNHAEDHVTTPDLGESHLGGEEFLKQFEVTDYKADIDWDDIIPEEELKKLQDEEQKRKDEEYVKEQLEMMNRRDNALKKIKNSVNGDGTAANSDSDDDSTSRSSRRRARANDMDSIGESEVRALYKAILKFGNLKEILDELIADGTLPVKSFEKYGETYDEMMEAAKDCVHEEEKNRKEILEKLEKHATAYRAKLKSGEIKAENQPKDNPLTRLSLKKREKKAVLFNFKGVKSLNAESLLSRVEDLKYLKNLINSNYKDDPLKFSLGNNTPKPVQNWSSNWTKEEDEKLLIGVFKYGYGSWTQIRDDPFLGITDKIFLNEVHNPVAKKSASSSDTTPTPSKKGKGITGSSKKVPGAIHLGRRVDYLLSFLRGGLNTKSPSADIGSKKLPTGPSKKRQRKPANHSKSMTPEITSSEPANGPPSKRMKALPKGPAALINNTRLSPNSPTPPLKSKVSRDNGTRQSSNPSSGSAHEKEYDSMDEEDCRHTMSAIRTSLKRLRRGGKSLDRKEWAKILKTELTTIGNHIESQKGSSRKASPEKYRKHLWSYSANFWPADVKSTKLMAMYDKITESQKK
Sequence of Sialic acid-binding Ig-like lectin 9 (Homo sapiens) (Q9Y336 whole entry): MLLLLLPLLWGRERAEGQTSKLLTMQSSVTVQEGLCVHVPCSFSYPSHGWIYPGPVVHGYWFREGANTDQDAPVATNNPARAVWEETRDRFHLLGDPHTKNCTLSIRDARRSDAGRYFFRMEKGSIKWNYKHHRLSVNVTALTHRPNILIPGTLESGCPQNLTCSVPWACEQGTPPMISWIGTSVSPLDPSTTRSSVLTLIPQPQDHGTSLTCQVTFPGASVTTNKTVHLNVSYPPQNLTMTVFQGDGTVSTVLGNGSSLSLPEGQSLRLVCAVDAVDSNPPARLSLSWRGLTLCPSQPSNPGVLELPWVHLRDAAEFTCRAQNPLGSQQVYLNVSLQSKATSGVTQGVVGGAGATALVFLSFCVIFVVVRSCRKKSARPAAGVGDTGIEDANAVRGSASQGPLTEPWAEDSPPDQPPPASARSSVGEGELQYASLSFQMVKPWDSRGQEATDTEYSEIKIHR

For the compound `CCNc1cc2c(nn1)CCN(C(=O)c1cc3nc(C)ccc3o1)C2`, the Percent Effect is -8.41% in assay [1]; 13.3% in assay [2]; 11.1% in [3]; 9.04% in the assay with Trypanosoma cruzi; -0.887% in [4]; 20.4% in [5]. In addition, the Percent Effect is 6.54% in the assay listed under Homo sapiens, 5.79% in assay [6], 15.4% in [7] and -6.95% in assay [8].

`CN(C)CC1CN(Cc2nnc(-c3ccccc3Cl)o2)CCO1` (stereo not given): the Percent Effect in [1] was -1.11%; in assay [2], 13.3%; in assay [3], -7.04%; in the assay with Trypanosoma cruzi, -2.81%; in assay [4] it was 1.77%; in [5] it was 15.7%. Also, the Percent Effect in the assay listed under Homo sapiens was 9.96%; in assay [6] it was -3.68%; in assay [7] it was 0%; in assay [8] it was -11.7%.

Regarding `Cc1ccc(Cl)cc1N1CCC(CNC(=O)CC(F)(F)F)C1` (stereo not given), the Percent Effect in assay [1] is -3.87%; in assay [2], -2.56%; in [3], -7.65%; in the assay on Trypanosoma cruzi it was -2.54%; in assay [4] it was 1.23%; in [5] it was 7.25%. Also, the Percent Effect in the assay listed under Homo sapiens was 38.9%; in [6], -0.478%; in assay [7] it was -3.61%; in assay [8], 0.808%.

Regarding `Cc1ccoc1-c1nnc(CN2CCCC(Cn3cncn3)C2)o1` (stereo not given), the Percent Effect in assay [1] was -4.32%; in assay [2] it was 0%; in assay [3], 3.64%; in the assay with Trypanosoma cruzi, 2.54%; in assay [4] it was 7.38%; in [5], -8.45%. For the same compound, the Percent Effect was 14.1% in the assay listed under Homo sapiens, 3.35% in assay [6], 1.21% in assay [7] and -1.2% in assay [8].

As to `COc1ccc(C(=O)NCCCn2ccnc2)c(OC)n1`, the Percent Effect was -2.17% in [1]; 24.7% in assay [2]; 1.39% in assay [3]; 3.75% in the assay on Trypanosoma cruzi; 0% in [4]; 10.6% in assay [5]. In addition, the Percent Effect in the assay listed under Homo sapiens is 11.6%; in assay [6], 6.76%; in [7], 22.5%; in assay [8], -12.8%.

For `O=C1CCC2(CCN(Cc3ccc(F)cc3)CC2)N1Cc1ccccc1`, the Percent Effect is -4.42% in assay [1]; 3.9% in assay [2]; -4.8% in assay [3]; -2.63% with Trypanosoma cruzi; -0.913% in assay [4]; 9.7% in assay [5]. For the same compound, the Percent Effect in the assay filed under Homo sapiens is 1.33%; in assay [6], 5.8%; in assay [7], 7.5%; in [8], -4.62%.

`COc1ccc(CC(=O)N2C[C@@H]3COC[C@]3(CN(C)C)C2)cc1`: the Percent Effect was -3.95% in [1]; -42.9% in assay [2]; 3.29% in assay [3]; 3.8% with Trypanosoma cruzi; -6.07% in assay [4]; 1.15% in assay [5]. In addition, the Percent Effect is -12.9% in the assay listed under Homo sapiens, -26.8% in [6], -43.6% in assay [7] and 1.23% in assay [8].

`COc1cccc(-n2nnc(C(=O)N3CCN(C)CC3C)c2C)c1` (stereo not given): the Percent Effect in [1] is 1.69%; in assay [2] it was 25.6%; in assay [3], -23.9%; with Trypanosoma cruzi it was 6.1%; in assay [4], -2.46%; in assay [5], 13.4%. In addition, the Percent Effect in the assay filed under Homo sapiens was 27.9%; in assay [6] it was 3.35%; in assay [7] it was 22.9%; in [8], 12.3%.

For `CN(C)CC(=O)N1CCC2(CC(=O)N(c3cccc(C#N)c3)C2)C1` (stereo not given), the Percent Effect in assay [1] was -7.09%; in assay [2], 6.49%; in assay [3] it was -3.56%; with Trypanosoma cruzi, -4.58%; in assay [4], -5.67%; in assay [5], 13%. Besides, the Percent Effect in the assay filed under Homo sapiens is 3.5%; in [6], 2.63%; in assay [7] it was 5.13%; in [8], -1.61%.

Consider `Cc1noc(C(C)C)c1C(=O)NCCN1CCCCCC1=O`, for which the Percent Effect in assay [1] came out at 0.794%; in assay [2], 20.8%; in assay [3], 3.57%; in the assay with Trypanosoma cruzi, 1.68%; in assay [4] it was 1.02%; in [5], 14.9%. For the same compound, the Percent Effect in the assay listed under Homo sapiens is -6.97%; in assay [6], 6.86%; in [7] it was 16.5%; in [8], -7.87%.

Turning to `CC(C)(C)n1ncc2c1NC(=O)CC2c1ccc(OCC(N)=O)cc1` (stereo not given), the Percent Effect was -6.78% in assay [1]; 5.41% in [2]; -0.0971% in assay [3]; 0.097% in the assay on Trypanosoma cruzi; 1.75% in assay [4]; 11.8% in assay [5]. Besides, the Percent Effect in the assay listed under Homo sapiens is -6.02%; in assay [6], 9.04%; in assay [7] it was 14.6%; in assay [8] it was -0.195%.

Take `CC(C)N(Cc1cccc(F)c1)Cc1nc2c(cnn2C)c(=O)[nH]1`: the Percent Effect in assay [1] was -1.46%; in assay [2], 7.69%; in assay [3], 6.74%; with Trypanosoma cruzi it was 0.469%; in [4], 3.28%; in assay [5], 1.79%. The Percent Effect in the assay listed under Homo sapiens was 5.6%; in assay [6], 3.35%; in assay [7], 13.2%; in assay [8] it was -4.1%.
